We go through 20 compounds from PubChem BioAssay (NCI).

Molecules are shown by their SMILES. The panel holds about 79,000 compounds, 15% with a hit somewhere; the sample as a whole holds those more often. Values without a mark were called inactive. Activity calls are given as the source filed them. No stated cut-off is given here; in the data, active means growth inhibition above about 70%; inactive means the rest.

Test [1] is described as follows: NCI Yeast Anticancer Drug Screen. Data for the rad50 strain (AID 155).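 Further: 0% = growth of vehicle-only cultures of the same strain.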 Conditions: S. cerevisiae rad50 strain growth inhibition; at 50.0 µM; stronger effect = higher value. The procedure, abridged: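 Inhibition values express reduced yeast growth in compound-treated cultures relative to vehicle-treated controls.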
Test [2] is described as follows: NCI Yeast Anticancer Drug Screen. Data for the mec2-1 strain (AID 157). Conditions: S. cerevisiae mec2-1 strain, at 50.0 µM, stronger effect = higher value. The procedure, abridged: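 Mutant yeast (mec2-1) grown with compound; growth inhibition relative to vehicle control reported.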
Test [3] in a line: NCI Yeast Anticancer Drug Screen. Data for the sgs1 mgt1 strain (AID 161).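 Further: 0% = growth of cultures given vehicle only.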 Conditions: S. cerevisiae sgs1 mgt1 strain, at 50.0 µM, stronger effect = higher value. The procedure, abridged: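 This yeast growth screen uses a strain with defined DNA-repair lesions; compound-treated growth is compared with vehicle-treated growth.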
The nature of test [4]: NCI Yeast Anticancer Drug Screen. Data for the cln2 rad14 strain (AID 165).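 Further: 0% = growth equal to vehicle treated cultures.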 Conditions: S. cerevisiae cln2 rad14 strain, at 50.0 µM, stronger effect = higher value. The procedure, abridged: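 Readout is yeast growth inhibition versus vehicle-treated controls, using a strain with cln2 and rad14 alterations exposed to compound.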
Test [5] is described as follows: NCI Yeast Anticancer Drug Screen. Data for the bub3 strain (AID 167). Conditions: S. cerevisiae bub3 mutant strain, at 50.0 µM, stronger effect = higher value. The gist of the method:
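Steps: expose the mutant yeast strain to compound; grow alongside vehicle-treated cultures; measure growth; express inhibition against the vehicle cultures.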

Test [6] can be described thus: NCI Yeast Anticancer Drug Screen. Data for the mlh1 rad18 strain (AID 175). Conditions: S. cerevisiae mlh1 rad18 strain growth inhibition; at 50.0 µM; stronger effect = higher value. The gist of the method: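 Genetically defined yeast (DNA repair-deficient) exposed to compounds; growth inhibition determined relative to vehicle.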

Take `O=S(=O)(Nc1cccc(Br)c1)N1CCCCC1`: the growth inhibition is 23.5% in test [1]; 10% in test [2]; 23.6% in test [3]; 13.8% in test [4]; 28.6% in test [5]; 31.6% in test [6].
Consider `O=C(NC1CCCCC1)Oc1ccc[nH]c1=O`, for which the growth inhibition in test [1] was -14.8%; in test [2] it was -16.8%; in test [3] it was -13.6%; in test [4], -26.9%; in test [5], 2.25%; in test [6], -1.25%.
For `Cc1[nH]c(=O)cc(C(=O)O)c1CN`, the growth inhibition in test [1] is 7.15%; in test [2], -8.75%; in test [3], 3.7%; in test [4], -59.2%; in test [5], -7.25%; in test [6] it was -3.45%.
As for `OCC(O)C(O)C(O)C(O)C(O)[C@@H](O)c1nc2ccccc2[nH]1` (stereo not given in full), the growth inhibition in test [1] was -9.2%; in test [2] it was -5.4%; in test [3] it was -12.3%; in test [4] it was -16.9%; in test [5], 50.1%; in test [6], 6.6%.
`Cc1cccc(-n2c(N)c(-c3nc4ccccc4[nH]3)sc2=S)c1`: the growth inhibition was 6.7% in test [1]; -11.9% in test [2]; 13.4% in test [3]; 10.2% in test [4]; 3.4% in test [5]; 2.6% in test [6].
As to `CN/N=C(\C)CC(=O)Nc1cccc(Cl)c1C`, the growth inhibition in test [1] is -13.7%; in test [2], -17.6%; in test [3], -1.15%; in test [4], 17.2%; in test [5] it was -15%; in test [6], 1.9%.
For the compound `CCOP(=O)(OCC)/C(=C\n1ccc(=O)[nH]c1=S)C(=O)OC`, the growth inhibition in test [1] is -54.8%; in test [2], -54%; in test [3], -27.4%; in test [4], -8.6%; in test [5], -28%; in test [6] it was -53.5%.
For `COC(=O)CCCCl`, the growth inhibition in test [1] was -51%; in test [2], -56.4%; in test [3], -38%; in test [4], 8.25%; in test [5], -21%; in test [6], -15.6%.
Take `CC1CCN(C(c2ccccc2)c2ccc3ccccc3c2O)CC1` (stereo not given): the growth inhibition in test [1] is 51.8%; in test [2] it was 42.2%; in test [3] it was 55.4%; in test [4] it was -6.8%; in test [5], 33.6%; in test [6] it was 75% (active).
Turning to `O=c1nc(Oc2ccccc2)nc2c3ccccc3ccn12`, the growth inhibition in test [1] is -5.4%; in test [2], 16.1%; in test [3], 11.9%; in test [4], -9.9%; in test [5], 18.8%; in test [6], 24.4%.
Regarding `C[N+](C)(C)C1=CC=CC=C1.Br[Br-]Br`, the growth inhibition in test [1] was 22.5%; in test [2] it was -29.6%; in test [3] it was 0.15%; in test [4], 4.7%; in test [5] it was 11.6%; in test [6], -2.25%.
For the compound `C/C(CC(=O)N1CCCCC1)=N\NC(N)=S`, the growth inhibition in test [1] is -6.95%; in test [2], -9.45%; in test [3] it was -18.9%; in test [4] it was -10.5%; in test [5], 2.2%; in test [6], -18.2%.
For the compound `C=CS(=O)(=O)CCCCCCCCCCCCCC`, the growth inhibition in test [1] is 28.1%; in test [2], 27.6%; in test [3] it was 28.9%; in test [4], 2.1%; in test [5], -5%; in test [6], 29.5%.
For `Nc1cc(C(F)(F)F)ccc1F`, the growth inhibition in test [1] is 2.5%; in test [2], -13.8%; in test [3], -9%; in test [4], -5.6%; in test [5] it was 6.65%; in test [6], 27.4%.
In the case of `O=[N+]([O-])c1ccc(N/N=C/CCCCl)c([N+](=O)[O-])c1`, the growth inhibition in test [1] was 6.6%; in test [2], -17.3%; in test [3], 13.2%; in test [4] it was 12.4%; in test [5] it was 11.1%; in test [6] it was 9.05%.
For `C#CC(OC(C)=O)C1OC(n2cnc3c(Cl)nc(Cl)nc32)C(OC(C)=O)C1OC(C)=O` (stereo not given), the growth inhibition in test [1] is 37.5%; in test [2], 2.45%; in test [3] it was 21.2%; in test [4] it was 17.9%; in test [5] it was 10.8%; in test [6] it was 24.4%.
For the compound `CCCCCCCCCCCC(=O)Oc1c(Cl)cc(Cl)c(OC(=O)C(=O)Oc2c(Cl)cc(Cl)c(OC(=O)CCCCCCCCCCC)c2Cl)c1Cl`, the growth inhibition in test [1] is -26.1%; in test [2], -21.9%; in test [3], -11.2%; in test [4] it was 16.9%; in test [5], -4.2%; in test [6], -19.9%.
As for `Nc1ccc(S(=O)(=O)NC2C(O)OC(CO)C(O)C2O)cc1` (stereo not given), the growth inhibition in test [1] is 15.6%; in test [2], -16.2%; in test [3], 6.65%; in test [4], -21.6%; in test [5], 9.7%; in test [6] it was 28.4%.
For `CCN(CC)CCCS/C(N)=N\S(=O)(=O)c1ccc(N)cc1`, the growth inhibition in test [1] was -6.35%; in test [2], -41%; in test [3] it was -20.2%; in test [4], -7.8%; in test [5], -0.5%; in test [6], -16.6%.
For the compound `CCCCCCCNC(C)=O`, the growth inhibition in test [1] is 14.1%; in test [2], 15.5%; in test [3], 3.6%; in test [4], 10.1%; in test [5], -0.7%; in test [6] it was -5%.
